About 2,000 (36%) of roughly 5,500 compounds were called active. Another 18% or so got no clear call; they are omitted. Cut-off read from the data, not from the text of the source: active = normalized growth mostly below about 0.91 (no sharp cut-off); inconclusive = no clear call, values can overlap the other calls; inactive = mostly above about 0.92. The list shows a part of the results.
Experiment: chemical genetic growth profiling, strain panel (AID 1159580);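 note: tested at 20 µM; growth read once vehicle control cultures reached saturation at 30 °C; 1 = growth at the plate median or of vehicle wells; lower values mean less growth of the strain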
Settings: growth OD

Measured: normalized growth

NC[C@H]1O[C@H](O[C@H]2C(O[C@@H]3O[C@H](CO)[C@@H](O)[C@H]3O)[C@@H](O)[C@H](N)C[C@@H]2N)[C@H](N)[C@@H](O)[C@@H]1O (some centres not stated)
inactive: S. cerevisiae deletion strains, locus YJR075W, strain HOC1, stronger effect = lower value 0.987 | S. cerevisiae deletion strains, locus YKL009W, strain mrt4, stronger effect = lower value 0.995 | S. cerevisiae deletion strains, locus YKL068W, stronger effect = lower value 0.99 | S. cerevisiae deletion strains, locus YKL085W, strain MDH1 (second series), stronger effect = lower value 1 | S. cerevisiae deletion strains, locus YKL085W, strain MDH1, stronger effect = lower value 1 | S. cerevisiae deletion strains, locus YKL160W, strain elf1, stronger effect = lower value 1.01 | S. cerevisiae deletion strains, locus YKL190W, strain CNB1, stronger effect = lower value 1.02 | S. cerevisiae deletion strains, locus YKR001C, strain vps1, stronger effect = lower value 0.976 | S. cerevisiae deletion strains, locus YKR026C, strain gcn3, stronger effect = lower value 0.982 | S. cerevisiae deletion strains, locus YKR091W, strain srl3, stronger effect = lower value 0.993 | S. cerevisiae deletion strains, locus YLL001W, strain dnm1, stronger effect = lower value 1 | S. cerevisiae deletion strains, locus YLL026W, stronger effect = lower value 0.984 | S. cerevisiae deletion strains, locus YLL041C, strain sdh2, stronger effect = lower value 0.995 | S. cerevisiae deletion strains, locus YLR027C, strain aat2, stronger effect = lower value 1 | S. cerevisiae deletion strains, locus YLR039C, strain RIC1, stronger effect = lower value 0.989 | S. cerevisiae deletion strains, locus YLR058C, strain SHM2, stronger effect = lower value 0.99 | S. cerevisiae deletion strains, locus YLR102C, strain apc9, stronger effect = lower value 0.999 | S. cerevisiae deletion strains, locus YLR113W, strain HOG1, stronger effect = lower value 1.03 | S. cerevisiae deletion strains, locus YLR221C, strain rsa3, stronger effect = lower value 1 | S. cerevisiae deletion strains, locus YLR258W, strain gsy2, stronger effect = lower value 0.995 | S. cerevisiae deletion strains, locus YLR262C, strain YPT6 (second series), stronger effect = lower value 1.01 | S. cerevisiae deletion strains, locus YLR262C, strain YPT6, stronger effect = lower value 0.997 | S. cerevisiae deletion strains, locus YLR268W, strain sec22, stronger effect = lower value 0.955 | S. cerevisiae deletion strains, locus YLR320W, strain mms22, stronger effect = lower value 0.991 | S. cerevisiae deletion strains, locus YLR330W, strain CHS5, stronger effect = lower value 0.997 | S. cerevisiae deletion strains, locus YLR342W, strain FKS1 (second series), stronger effect = lower value 1.03 | S. cerevisiae deletion strains, locus YLR342W, strain FKS1, stronger effect = lower value 1 | S. cerevisiae deletion strains, locus YLR357W, strain rsc2, stronger effect = lower value 0.967 | S. cerevisiae deletion strains, locus YLR370C, strain arc18, stronger effect = lower value 0.998 | S. cerevisiae deletion strains, locus YLR371W, strain rom2, stronger effect = lower value 0.987 | S. cerevisiae deletion strains, locus YLR384C, strain iki3, stronger effect = lower value 0.985 | S. cerevisiae deletion strains, locus YLR418C, strain cdc73, stronger effect = lower value 0.975 | S. cerevisiae deletion strains, locus YML016C, strain PPZ1, stronger effect = lower value 0.992 | S. cerevisiae deletion strains, locus YML032C, strain rad52, stronger effect = lower value 0.979 | S. cerevisiae deletion strains, locus YML120C, strain ndi1, stronger effect = lower value 1.01 | S. cerevisiae deletion strains, locus YML124C, strain tub3, stronger effect = lower value 0.993 | S. cerevisiae deletion strains, locus YMR058W, strain fet3, stronger effect = lower value 1 | S. cerevisiae deletion strains, locus YMR078C, strain ctf18, stronger effect = lower value 0.99 | S. cerevisiae deletion strains, locus YMR125W, strain sto1, stronger effect = lower value 0.963 | S. cerevisiae deletion strains, locus YMR129W, stronger effect = lower value 0.981 | S. cerevisiae deletion strains, locus YMR205C, strain PFK2, stronger effect = lower value 0.962 | S. cerevisiae deletion strains, locus YMR223W, strain ubp8, stronger effect = lower value 1.01 | S. cerevisiae deletion strains, locus YMR231W, strain pep5, stronger effect = lower value 1 | S. cerevisiae deletion strains, locus YMR263W, strain SAP30, stronger effect = lower value 0.995 | S. cerevisiae deletion strains, locus YMR307W, strain GAS1, stronger effect = lower value 0.997 | S. cerevisiae deletion strains, locus YNL067W, strain RPL9B, stronger effect = lower value 0.984 | S. cerevisiae deletion strains, locus YNL071W, strain lat1, stronger effect = lower value 1.01 | S. cerevisiae deletion strains, locus YNL128W, strain TEP1, stronger effect = lower value 0.994 | S. cerevisiae deletion strains, locus YNL153C, strain GIM3, stronger effect = lower value 0.993 | S. cerevisiae deletion strains, locus YNL183C, strain NPR1, stronger effect = lower value 0.974 | S. cerevisiae deletion strains, locus YNL209W, strain ssb2, stronger effect = lower value 1 | S. cerevisiae deletion strains, locus YNL233W, strain BNI4, stronger effect = lower value 0.981 | S. cerevisiae deletion strains, locus YNL248C, strain rpa49, stronger effect = lower value 1.01 | S. cerevisiae deletion strains, locus YNL250W, strain rad50, stronger effect = lower value 0.987 | S. cerevisiae deletion strains, locus YNL271C, strain bni1, stronger effect = lower value 0.99 | S. cerevisiae deletion strains, locus YNL298W, strain CLA4, stronger effect = lower value 0.981 | S. cerevisiae deletion strains, locus YNL307C, strain MCK1, stronger effect = lower value 0.989 | S. cerevisiae deletion strains, locus YNL322C, strain KRE1 (second series), stronger effect = lower value 0.987 | S. cerevisiae deletion strains, locus YNL322C, strain KRE1, stronger effect = lower value 1 | S. cerevisiae deletion strains, locus YNR049C, strain mso1, stronger effect = lower value 0.997 | S. cerevisiae deletion strains, locus YNR052C, strain pop2, stronger effect = lower value 0.992 | S. cerevisiae deletion strains, locus YOL006C, strain TOP1, stronger effect = lower value 0.988 | S. cerevisiae deletion strains, locus YOL012C, strain htz1 0.933 | S. cerevisiae deletion strains, locus YOL147C, strain pex11, stronger effect = lower value 0.989 | S. cerevisiae deletion strains, locus YOR001W, strain rrp6, stronger effect = lower value 1 | S. cerevisiae deletion strains, locus YOR061W, strain CKA2, stronger effect = lower value 0.997 | S. cerevisiae deletion strains, locus YOR069W, strain VPS5, stronger effect = lower value 0.988 | S. cerevisiae deletion strains, locus YOR070C, strain gyp1, stronger effect = lower value 1 | S. cerevisiae deletion strains, locus YOR080W, strain dia2, stronger effect = lower value 0.987 | S. cerevisiae deletion strains, locus YOR083W, strain WHI5, stronger effect = lower value 1.01 | S. cerevisiae deletion strains, locus YOR106W, strain vam3, stronger effect = lower value 1 | S. cerevisiae deletion strains, locus YOR136W, strain idh2, stronger effect = lower value 0.995 | S. cerevisiae deletion strains, locus YOR144C, strain elg1, stronger effect = lower value 0.985 | S. cerevisiae deletion strains, locus YOR184W, strain ser1, stronger effect = lower value 0.975 | S. cerevisiae deletion strains, locus YOR231W, strain MKK1, stronger effect = lower value 0.975 | S. cerevisiae deletion strains, locus YOR265W, strain rbl2, stronger effect = lower value 0.991 | S. cerevisiae deletion strains, locus YOR270C, strain vph1, stronger effect = lower value 1.01 | S. cerevisiae deletion strains, locus YOR290C, strain snf2, stronger effect = lower value 0.957 | S. cerevisiae deletion strains, locus YOR316C, strain cot1, stronger effect = lower value 0.994 | S. cerevisiae deletion strains, locus YPL051W, strain arl3, stronger effect = lower value 1.01 | S. cerevisiae deletion strains, locus YPL055C, strain LGE1, stronger effect = lower value 1.04 | S. cerevisiae deletion strains, locus YPL078C, strain atp4, stronger effect = lower value 1.01 | S. cerevisiae deletion strains, locus YPL106C, strain sse1, stronger effect = lower value 0.951 | S. cerevisiae deletion strains, locus YPL240C, strain hsp82, stronger effect = lower value 1.01 | S. cerevisiae deletion strains, locus YPL241C, strain CIN2, stronger effect = lower value 1 | S. cerevisiae deletion strains, locus YPL256C, strain CLN2, stronger effect = lower value 0.986 | S. cerevisiae deletion strains, locus YPR119W, strain clb2, stronger effect = lower value 1 | S. cerevisiae deletion strains, locus YPR141C, strain kar3, stronger effect = lower value 0.978 | S. cerevisiae deletion strains, locus YPR163C, strain tif3, stronger effect = lower value 0.989 | S. cerevisiae deletion strains, locus YPR167C, strain met16, stronger effect = lower value 0.991 | S. cerevisiae deletion strains, strain wtn01, stronger effect = lower value 0.956 | S. cerevisiae strains, strain wild type, stronger effect = lower value 1
